From ChEMBL document CHEMBL4513141, “CO-ADD screening of NIH (USA) - Clinical Collection” (2021)
Entries with a potency or affinity are not part of this list.

The compounds below were run on Klebsiella pneumoniae. Settings: Concentration 20 uM; ASSAY_TEST Inhibition of Bacterial Growth; detection method Absorption (OD600); MEDIA CAMHB; plate type 384well; NBS; CORNING #3640; time 18 hr.

Structure (SMILES) | Inhibition [%]
CCCN1CCCC[C@H]1C(=O)Nc1c(C)cccc1C.Cl [ROPIVACAINE HYDROCHLORIDE] | 12.03
CN(C)CC/C=C1/c2ccccc2COc2ccc(CC(=O)O)cc21.Cl [OLOPATADINE HYDROCHLORIDE] | 3.13
Cl.O=C1[C@H]2CCCC[C@H]2C(=O)N1CCCCN1CCN(c2nsc3ccccc23)CC1 | 9.66
COc1ccc(-c2oc3c(CC=C(C)C)c(O[C@@H]4O[C@H](CO)[C@@H](O)[C@H](O)[C@H]4O)cc(O)c3c(=O)c2O[C@@H]2O[C@@H](C)[C@H](O)[C@@H](O)[C@H]2O)cc1 [ICARIIN] | 1.41
COc1ccc(C2CNC(=O)C2)cc1OC1CCCC1 (stereo not drawn) [ROLIPRAM] | 19.56
COCCCC/C(=N\OCCN)c1ccc(C(F)(F)F)cc1.O=C(O)/C=C\C(=O)O [FLUVOXAMINE MALEATE] | 6.46
CC(=O)[C@@]1(O)CC[C@H]2[C@@H]3C[C@H](C)C4=CC(=O)CC[C@]4(C)[C@H]3CC[C@@]21C | 2.71
CCOC(=O)[C@H](CCc1ccccc1)N[C@H]1CCc2ccccc2N(CC(=O)O)C1=O.Cl [BENAZEPRIL HYDROCHLORIDE] | 6.08
Cc1ccsc1C(=CCCN1CCC[C@@H](C(=O)O)C1)c1sccc1C.Cl [TIAGABINE HYDROCHLORIDE] | 9.25
CCN1CCC[C@H]1CNC(=O)c1cc(S(N)(=O)=O)ccc1OC [LEVOSULPIRIDE] | 18.7
COc1cc2nc(N3CCN(C(=O)C4CCCO4)CC3)nc(N)c2cc1OC (stereo not drawn) [TERAZOSIN] | 3.6
CC[C@H](C)C(=O)O[C@H]1C[C@H](O)C=C2C=C[C@H](C)[C@H](CC[C@@H](O)C[C@@H](O)CC(=O)[O-])[C@H]21.[Na+] [PRAVASTATIN SODIUM] | 13.36
O=C1C(c2c(O)[nH]c3ccccc23)=Nc2ccccc21 | 6.26
CNCCCCOc1ccccc1Cc1ccccc1.Cl | 18.69
CO[C@H]1O[C@@H]2O[C@@]3(C)CC[C@H]4[C@H](C)CC[C@@H]([C@H]1C)[C@@]24OO3 | 9.17
C[C@]12CC[C@@H]3c4ccc(O)cc4CC[C@H]3[C@@H]1CC[C@@H]2O [ESTRADIOL] | 5.27
CNCC[C@H](Oc1cccc2ccccc12)c1cccs1.Cl [DULOXETINE HYDROCHLORIDE] | 5.49
Nc1c2c(nc3c1CCC3)CCCC2 [IPIDACRINE] | 15
C[C@H]1[C@@H](OC(=O)CCC(=O)O)O[C@@H]2O[C@@]3(C)CC[C@H]4[C@H](C)CC[C@@H]1[C@@]24OO3 | 13.77

Structure (SMILES) | Inhibition [%]
CCS(=O)(=O)CCn1c([N+](=O)[O-])cnc1C [TINIDAZOLE] | 6.48
CC(Cc1ccc(O)c(O)c1)(NN)C(=O)O.O (stereo not drawn) | 11.66
COc1ccc2cc([C@H](C)C(=O)[O-])ccc2c1.[Na+] [NAPROXEN SODIUM] | 13.03
C[C@]12CCC(=O)C=C1CC[C@@H]1[C@@H]2[C@@H](O)C[C@@]2(C)[C@H]1CC[C@]2(O)C(=O)COC(=O)CCC(=O)O [HYDROCORTISONE HEMISUCCINATE ANHYDROUS] | -3.41
CC(C)(C)NCC(O)COc1cccc2c1CC(O)C(O)C2 (stereo not drawn) [NADOLOL] | 10.61
COc1ccc(/C=C/C(=O)Nc2ccccc2C(=O)O)cc1OC | 8.22
CN(C)CC[C@@H](c1ccc(Br)cc1)c1ccccn1.O=C(O)/C=C\C(=O)O [DEXBROMPHENIRAMINE MALEATE] | -0.14
O=C(NCCN1CCOCC1)c1ccc(Cl)cc1 [MOCLOBEMIDE] | 9.06
C[n+]1ccccc1/C=N/O.[Cl-] [PRALIDOXIME CHLORIDE] | 15.84
COc1cc(C)c(/C=C/C(C)=C/C=C/C(C)=C/C(=O)O)c(C)c1C [ACITRETIN] | 7.64
CN(C)CCOC(c1ccc(Cl)cc1)c1ccccn1.O=C(O)/C=C\C(=O)O (stereo not drawn) [CARBINOXAMINE MALEATE] | 12.89
Cc1ncc([N+](=O)[O-])n1CC(O)CCl (stereo not drawn) [ORNIDAZOLE] | 14.36
CC1(C)O[C@@H]2C[C@H]3[C@@H]4C[C@H](F)C5=CC(=O)C=C[C@]5(C)[C@H]4[C@@H](O)C[C@]3(C)[C@]2(C(=O)CO)O1 [FLUNISOLIDE] | 10.74
Cc1ccc(-c2cc(C(F)(F)F)nn2-c2ccc(S(N)(=O)=O)cc2)cc1 [CELECOXIB] | 10.55
CC(=O)OCC(=O)[C@@]1(O)CC[C@H]2[C@@H]3CCC4=CC(=O)C=C[C@]4(C)[C@H]3[C@@H](O)C[C@@]21C [PREDNISOLONE ACETATE] | 12.95
C=C(CC)C(=O)c1ccc(OCC(=O)O)c(Cl)c1Cl [ETHACRYNIC ACID] | 8.53
CCC1(c2ccccc2)C(=O)NCNC1=O [PRIMIDONE] | 7.75
CC(=O)CCCCn1c(=O)c2c(ncn2C)n(C)c1=O [PENTOXIFYLLINE] | 12.41
NC(=O)c1cnccn1 [PYRAZINAMIDE] | 10.9
